The values below come from PubChem BioAssay.

The nature of this experiment: compound effects on lung adenocarcinoma cell viability – A549, calcein-AM fluorescence, 48 h, basal, profiling panel (AID 1162). Also: test concentration not given here. The settings on record: higher = more signal.
`C=CC[C@@]12N=C(c3ccc(OCCCO)cc3)O[C@@H]1c1ccccc1N(CCS(=O)(=O)c1ccccc1)C2=O`: the z-score was 0.4. The value for `CN(C)CCCNC(=O)[C@@]1(C)c2ccccc2C(=O)N(Cc2cc(C(F)(F)F)cc(C(F)(F)F)c2)[C@H]1c1ccc(CO)cc1` was -0.434. Regarding `CC(C)NC(=O)[C@@]1(C)c2ccccc2C(=O)N(C(C)C)[C@H]1c1ccc(CO)cc1`, the z-score is -0.619. For the compound `O=C(N1CCCCC1)[C@@]1(Cc2ccccc2)COC(c2ccc(OCCCO)cc2)=N1`, the z-score is -1.14. As to `O=C1C[C@@](C(=O)NCC(F)(F)F)(c2ccc([N+](=O)[O-])cc2)[C@@H](c2ccc(CO)cc2)N1C1CCCCC1`, the z-score was -0.113.

Take `O=C1c2ccccc2[C@](Cc2ccccc2I)(C(=O)NCc2ccccc2)[C@H](c2ccc(CO)cc2)N1C1CCCCC1`: the z-score was -0.475.

As for `C=CC[C@@]1(C(=O)N2CCCCC2)N=C(c2ccc(OCCCO)cc2)O[C@@H]1c1ccccc1`, the z-score was -0.721. Take `C=CCOC(=O)[C@@H]1[C@H]2C(=O)O[C@H](c3ccccc3)[C@H](c3ccccc3)N2[C@H](c2ccc(OCCOC(=O)[C@H]3C[C@H]4C(=O)N[C@@H](CCCC[N+](C)(C)C)C(=O)N4[C@H]3c3ccc(O)cc3)cc2)[C@@]12C(=O)Nc1ccc(I)cc12`: the z-score is -0.105. The value for `C[C@H]1ON(c2ccc(C(=O)OC(C)(C)C)cc2)[C@@H](c2ccc(O)cc2)[C@@H]1C(=O)N1C(=O)OC[C@@H]1c1ccccc1` was -0.674; that for `Cc1c(NC(=O)/C(C#N)=C/C=C/c2ccccc2[N+](=O)[O-])c(=O)n(-c2ccccc2)n1C` was -1.22.
